Bioassay records (PubChem BioAssay)
KDM5B inhibitor: KDM5B demethylase inhibition; Potency, µM (series often up to 57.7 µM), actives largely listed as inhibitors; hit rate 2.6% among 220,000; Q9UGL1; KDM5B demethylase, FDH-coupled NADH fluorescence (FDH is formaldehyde dehydrogenase); active = well fitted inhibition curve with a large enough effect; also: 0% is about no effect; nearly all actives have a fitted effect of over 70% in size
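Compound dilutions met 200 nM (final) KDM5BΔAP for 10 min at room temperature before substrate addition. The substrate mix held 12.5 µM H3K4me3 with cofactors 25 µM α-ketoglutarate and 50 µM Fe²⁺. NADH signal gain over 30 min defined activity.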
The depositor's hits bear a star; i = inactive. Shown is part of a subset that was picked to be rich in hits. Potency is read from the fitted curve at half-maximal effect.

SMILES	KDM5B inhibitor
CC(C)NC(=O)c1nc(-c2ccsc2)c2ccccn12	112µM*
Cc1ccccc1CC(=O)NCc1nnc2c(-c3nc(C(C)C)no3)cccn12	22µM*
O=C(Nc1ccc(F)c(F)c1)c1cc2n(n1)CC(c1ccc(Cl)cc1)OC2 (stereo unspecified)	i
CCc1cccc2c(C3=CCN(C(=O)CC(C)C)CC3)c[nH]c12	i
CNC(=O)CCn1ncc2cc(OC3CCc4cccc(-c5cnn(C)c5)c43)ccc21 (stereo unspecified)	i
COc1ccc(C(=O)NC[C@@H]2C=C(C)[C@H](Cc3nnc(-c4ccncc4)o3)C[C@H]2C(C)C)cc1	i
O=C(/C=C/c1ccccc1)N1CCC(c2nc3ccccc3o2)CC1	i
O=C(Nc1cc(F)ccc1Cl)c1cc2n(n1)CC(c1ccc(Br)cc1)OC2 (stereo unspecified)	25µM*
COC(=O)C1=C(C(=O)OC)SC(=C(Cl)C(=S)Oc2ccccc2)S1	i
Cc1ccc(C(=O)NC(C)c2cccc(C(F)(F)F)c2)cn1 (stereo unspecified)	i
C=C(C)COc1ccc2c(C)c(CC(=O)Nc3ccc4c(c3)OCCO4)c(=O)oc2c1	i
COC(=O)c1ccccc1NC(=O)N1CCC[C@@H](O)[C@H](NC(=O)c2ccc(OCc3c(C)noc3C)cc2)C1	22µM*
COc1ccccc1CC(=O)N1CCCc2ncc(C(=O)NCCC(C)C)cc21	i
O=C(COc1cc2oc(=O)cc(-c3ccccc3)c2cc1Cl)NCc1cccs1	i
O=C(CCC1CCCC1)N1CCCCCC1c1nc(-c2ccncc2)no1 (stereo unspecified)	i
CCc1ccccc1OCCN(C)Cc1ncc[nH]1	22µM*
O=C1CC2(CCN(CC3CCCCC3)CC2)Oc2ccccc2N1c1ccccc1	i
O=C(O)CN(/C=C/C(=O)C(F)(F)F)CC(=O)O	i
CC(C)NC(=O)c1nc(-c2ccccc2)c2ccccn12	i
CCCCn1c(=O)[nH]c(=O)c2c1nc(CNc1ccc(F)cc1C)n2CCC(C)C	i
C=CCNC(=O)c1cnn2c1CN(C(C)=O)CC2	i
Cc1ccc(-c2ccc(Oc3ccc(C#N)c(C#N)c3)cc2)cc1	i
O=c1ncn(Cc2ccccc2)c2ccc(-c3ccc(F)cc3F)nc12	28µM*
O=C(CN1CCOCC1)N1N=C(c2cc3ccccc3o2)CC1c1ccco1 (stereo unspecified)	i
COC(=O)CNC(=O)c1nc(-c2cccc(C(F)(F)F)c2)c2ccccn12	14µM*
SMILES	KDM5B inhibitor
COc1ccccc1OCC(=O)Nc1cc(-c2ccc(Cl)cc2)no1	i
CN1Cc2cccn2CC1CNC(=O)c1nccn1C (stereo unspecified)	14µM*
CCc1nc2c(c(-c3ccc(O)cc3)n1)CCN(Cc1ccc(C)cc1)CC2	i
CN(C)[S+](=O)([O-])c1ccc2c(c1)OCCN(Cc1cccnc1)C2	i
N#C/C(=C\c1ccc(O)c(Cl)c1)c1nc2ccccc2[nH]1	i
Cc1noc(C)c1-c1cc2cc(CN(C)C)oc2c(NCc2ccccc2)n1	i
Cc1cc(C(=O)OC(C)C(=O)Nc2ccc(Cl)cc2F)c(C)o1 (stereo unspecified)	i
CC(C)(C)c1cnc(CN2CCCC2c2ccc[nH]2)o1 (stereo unspecified)	i
COc1ccc(CN2CC3(CCN(C(=O)Nc4cccc(C(F)(F)F)c4)CC3)C2=O)cc1	i
COc1ccc(-c2cc(C(=O)NC3CC3)c3c(C4CCNC4)nn(C)c3n2)cc1 (stereo unspecified)	79µM*
COC(=O)c1cc(C(=O)OC)cc(S(=O)(=O)N2CCCC2c2nc3ccccc3[nH]2)c1 (stereo unspecified)	i
COc1ccc(-c2nnc(SCc3csc(Nc4ccc(C)cc4)n3)o2)cc1	i
Cc1cccc2c1nc1n2[C@@H](CNC(=O)c2ccc(F)cc2)COC1	i
O=S(=O)(c1cccnc1)N1CCCCC1CCN1CCOCC1 (stereo unspecified)	i
CCCOCCNC(=O)c1c(C)noc1-c1ccc2c(c1)OCO2	28µM*
O=S(Cc1cccc(F)c1)Cc1cccc(C(F)(F)F)c1 (stereo unspecified)	i
CCc1noc(-c2cn(C3CCN(C(=O)c4ccc(F)c(F)c4)CC3)nn2)n1	i
CC(Sc1nnc(N2CCCC2)n1-c1ccccc1Cl)c1nnc(-c2cccs2)o1 (stereo unspecified)	i
COc1ccc(C(NC(=O)Cn2c(=O)c3c(ncn3C)n(C)c2=O)C(C)C)cc1 (stereo unspecified)	i
CCCCN(C)C(=O)C1CCCN(c2ncnc3onc(C)c23)C1 (stereo unspecified)	i
COc1ccc(NC(=O)Nc2c(NC3CCCCC3)c3ccccc3oc2=O)c(OC)c1	i
O=C(Nc1cccc(C(F)(F)F)c1)c1nc2c(o1)CCN(Cc1ccccc1)CC2	22µM*
Cn1nccc1-c1cc2c(cn1)CN(Cc1ccncc1)CCN2	35µM*
CN(C)C(=O)N1CCC2(CC1)CN(C(=O)Cc1cccc(O)c1)Cc1ccccc1O2	i
O=C(NCc1nnc2ccc(-c3ccccc3)nn12)c1ccc(F)cc1Cl	28µM*
SMILES	KDM5B inhibitor
COc1ccc(Cl)cc1-c1ccc2c(c1)C(=O)N1CC[C@H](NC(=O)C3CCCC3)[C@H]1C(=O)N2	i
C[C@@H]1C(=O)O[C@H]2[C@H]1CC[C@@]1(C)Cc3sc(Nc4ccccc4)nc3[C@@H](C)[C@H]21	i
Cc1cccc(C(=O)NC2CCCCCC2)n1	i
CC(=O)N(Cc1ccccc1)Cc1cc2cc(C)ccc2[nH]c1=O	i
Cc1nn(C(C)C)c(C)c1NC(=O)c1cc2sccc2n1C	i
COc1ccc(CN(C)CC(O)COc2ccccc2)c(OC)c1OC (stereo unspecified)	i
O=C(C[C@@H]1CCNC[C@@H]1Cc1cc(-c2ccccc2)on1)NCc1ccccc1	i
COc1ccc2c(C)c(C(=O)NCc3nc(-c4ncccn4)no3)oc2c1	i
Cc1ccccc1NC(=O)c1cnc2c(c1)N(C(=O)Cc1ccc(C(C)C)cc1)CCC2	i
O=C1N(CCc2ccccc2)CCOC12CCN([S+](=O)([O-])c1cccnc1)CC2	i
O=C(CCC(=O)c1ccc(Cl)cc1)OCC(=O)c1ccc(OCc2ccccc2)cc1	i
O=C(Cc1cccc(F)c1)NCc1nnc2ccc(-c3ccc(Cl)cc3)nn12	25µM*
O=C(/C=C/c1ccccc1)NCc1ccc2c(c1)OCO2	i
CCC(=O)N1CCC2(CC1)CC(N1CCN(c3ccccn3)CC1)CCO2 (stereo unspecified)	i
CCOc1cc(C=O)cc(Cl)c1OC	i
CCOC(=O)N1CCN(C(=O)c2cc3cc(C)ccc3[nH]2)CC1	i
O=C(O)Cn1ccc2cc(OCCc3cccc(-c4cncnc4)c3)cnc21	28µM*
Cc1ccc(C)c(C(=O)NCC(C)C)c1	i
COc1ccc(-c2nc3cc(NC(=O)c4cccc(Br)c4)ccc3o2)cc1	i
Cc1ccc2c(COC(=O)CCCN=C3NS(=O)(=O)c4ccccc43)cc(=O)oc2c1	i
COCCn1c(-c2ccc(Cl)cc2)n[nH]c1=S	i
CCOc1cc(=O)n2c(c1C(=O)NCc1ccccc1F)CCCCC2	i
Cc1cccc(OCCc2noc(C3CN(C(=O)Nc4ccc5c(c4)OCCO5)C3)n2)c1	i
COc1ccc(NC(=O)c2cc(=O)c3ccccc3o2)cc1	i
O=C(NC[C@H]1O[C@@H]2C[C@@H](CC(=O)N3CCOCC3)O[C@@H]2[C@@H]1O)NC1CCCCC1	i
CCOc1ccc(CNC(=O)c2ccc3oc(=O)n(Cc4ccccc4)c3c2)cc1	i
Cc1cc(SCC(=O)NC2(C)CCS(=O)(=O)C2)nc2c(C)cccc12 (stereo unspecified)	i
C#CCN(C)C[C@@H]1C=C(C)[C@H](Cc2nnc(-c3ccccc3F)o2)C[C@H]1C(C)C	35µM*
